Experimental data as given in PubChem BioAssay (NCI).
Compounds without any hit were thinned out: in the full panel of roughly 83,000, 20% have a hit.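 In brief: 96-well plates, 48 h treatment, single concentration, percent growth endpoint.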 Unmarked numbers belong to inactive results. Activity calls are given as the source filed them. Rule for the calls: active = growth percent below 10; inactive = the rest.

Legend:
Experiment in all cases: NCI-60 one-dose screen, 48 h (100 = growth as untreated, 0 = no growth, -100 = all killed)
Conditions in all cases: 10 µM unless noted
[1] = tested on: HCT-15 colon
[2] = tested on: HT29 colon
[3] = tested on: SNB-75 CNS
[4] = tested on: SNB-19 CNS
[5] = tested on: U251 CNS
[6] = tested on: PC-3 prostate
[7] = tested on: SK-MEL-5 melanoma
[8] = tested on: UACC-62 melanoma
[9] = tested on: LOX IMVI melanoma
[10] = tested on: SK-MEL-2 melanoma
[11] = tested on: EKVX NSCLC
[12] = tested on: SN12C renal
[13] = tested on: UO-31 renal
[14] = tested on: TK-10 renal
[15] = tested on: ACHN renal
[16] = tested on: CAKI-1 renal
[17] = tested on: A498 renal
[18] = tested on: CCRF-CEM leukemia
[19] = tested on: MOLT-4 leukemia
[20] = tested on: SK-MEL-28 melanoma

SMILES	growth [1]	growth [2]	growth [3]	growth [4]	growth [5]	growth [6]	growth [7]	growth [8]	growth [9]	growth [10]	growth [11]	growth [12]	growth [13]	growth [14]	growth [15]	growth [16]	growth [17]	growth [18]	growth [19]	growth [20]
CCN(CC)CC(O)COc1c(Br)c(Br)c(Br)c2c1OC(C)(C)C2 (configuration not stated)	97.3%	18.9%	91.3%	73.4%	85.6%	78.1%	-78.9% (active)	-43.7% (active)	52.9%	338%	105%	79.4%	91.2%	58.4%	97.9%	17.6%	-86.9% (active)	45.8%	22.3%	
N=C(N)c1ccc(-c2ccc(-c3ccccc3)o2)cc1	-62.1% (active)	-76.5% (active)	19.8%	-16.9% (active)	-77.7% (active)	-23.3% (active)	-80.6% (active)	-70% (active)	-89.8% (active)	-86.6% (active)	-18.1% (active)	-39.5% (active)	-82.2% (active)	-77.4% (active)	-65.9% (active)	-1.49% (active)	-21.9% (active)	-39.4% (active)	-56.2% (active)	-61.1% (active)
Cc1cc(C)c2c(c1)N(C)c1ncnc(-n3cnc4cc(C)ccc43)c1CC2C (configuration not stated)	23.4%	0.933% (active)	29.1%	35.7%	14.6%	20.9%	8.49% (active)	30.7%	46.5%	16.7%	39%	43.1%	33.1%	40%	49.6%	32.8%	6.61% (active)	0.648% (active)	12.7%	
N#Cc1nc(-c2ccc(F)cc2)oc1S(=O)(=O)N1CCOCC1	-29.9% (active)	36.5%	91.2%	95.8%	98.9%	91%	82.6%	89.9%	8.36% (active)	83.6%	96.2%	82.1%	82%	-80.9% (active)	-99.9% (active)	78.5%	128%	3.08% (active)		
CCN(CC)CCn1c2ccc(O)cc2c2sc3cc(O)ccc3c(=O)c21	29.1%	27.1%	76.1%	23.4%	28.8%	31.5%	60.7%	39.4%	8.55% (active)	57.9%	48.8%	20.9%	26%	64.9%	3.32% (active)	43.5%	41.6%	14.6%		
Cn1cc(-c2ccc3nc(-c4ccc(CC(=O)ONc5cc(C(C)(C)C)on5)cc4)cnc3c2)cn1	16.5%	39.6%	37.4%	67.4%	32.3%	34.8%	58.8%	27.6%	30.5%	13%	39.2%	26.1%	20.9%	21.3%	13.4%	6.91% (active)	15.6%	38.8%	11.6%	
Oc1ccc(Cl)cc1/C=N\NC(=S)N/N=C/c1cc(Cl)ccc1O	23%	33.9%	77.7%	39.8%	25.9%	25.8%	-32.6% (active)	3.04% (active)	15.7%	26.2%	50.3%	45.9%	16.1%	31%	15.3%	-7.22% (active)	37.5%	8.57% (active)	11.8%	58.4%
N#Cc1nc(-c2ccc(Cl)cc2)oc1S(=O)(=O)N1CCN(c2ccc(F)cc2)CC1	54.3%	88.5%	94.2%	96.4%	94.6%	96.4%	96%	100%	29.3%	87.9%	111%	92.2%	81.3%	100%	102%	107%	78.6%	3.82% (active)		
CC(C)(C)CC(C)(C)NC(=O)Nc1ncccc1OCc1ccccc1	86.2%	80.9%	91.5%	95.9%	96.4%	82.4%	92.8%	81.4%	90.7%	83.5%	93.3%	89.5%	73.9%	96.3%	94.4%	80.2%	92.7%	94.2%	89.1%	
O=C1c2c(c3c4ccccc4[nH]c3c3ccc4ccccc4c23)C(=O)N1CCN1CCOCC1	20.6%	35.6%	63.7%	56%	32.3%	35.1%	37.4%	38.7%	27.2%	69.9%	61.8%	30.2%	27.6%	71.2%	15.3%	32.8%	61.4%	10.9%	6.38% (active)	73.9%
O=C(CSC(=S)n1cnnc1)NC(=O)c1ccccc1	107%	104%	95%	109%	116%	102%	109%	110%	97%	106%	104%	103%	87.8%	101%	105%	104%	106%	99.2%	102%	113%
COc1ccc(OC)c(-c2nc(SCC(=O)c3ccc(C#N)cc3)[nH]c(=O)c2C#N)c1	96.9%	108%	93.7%	97.6%	103%	94.5%	106%	94.7%	94.7%	104%	105%	107%	76.9%	103%	97.7%	96.8%	106%	106%	103%	
O=C(c1nn(-c2ccccc2)c2c1CC(NCc1ccc(F)cc1)CC2)N1CCCCC1 (configuration not stated)	99.5%	101%	84.5%	101%	95.7%	93.5%	96%	110%	99.1%	103%	97.6%	105%	74.2%	92.5%	104%	85%	120%	108%	73.5%	117%
O=C(/C=C/c1ccccc1)Nc1ncc(Cc2ccccc2Cl)s1	16%	6.09% (active)	15.8%	30.5%	27.2%	25.8%	34.3%	34.1%	21.3%	25.7%	38.2%	37.2%	39.2%	44.6%	33.3%	26.2%	-6.96% (active)	15.9%	34.2%	55.7%
O=S(=O)(Nc1ccc(Cl)c(C(F)(F)F)c1)c1ccc(-c2cnc(C3CC3)o2)cc1	22.5%	5.34% (active)	-2.82% (active)	18.3%	4.81% (active)	4.35% (active)	18.6%	-10.2% (active)	32.9%	5.31% (active)	31.5%	10.7%	35.5%	3.01% (active)	34.6%	35.6%	-8.08% (active)	9.87% (active)	5.21% (active)	
O=C1/C(=C/c2cccc(F)c2)CN(C(=O)C(Cl)Cl)C/C1=C\c1cccc(F)c1	-64.7% (active)	1.62% (active)	-52.2% (active)	-88.2% (active)	-90.2% (active)	-77.8% (active)	-82.2% (active)	-83.5% (active)	-92.1% (active)	-38.1% (active)	-7.73% (active)	-90.3% (active)	-85.5% (active)	-78.8% (active)	-97.7% (active)	-75.6% (active)	-80.1% (active)	0.153% (active)	-23.3% (active)	
